According to the supplement of paper PMC8975748:
Structures can show the parent of a compound that is named as a salt.

System: Saccharomyces cerevisiae BY4741 SeMeCo community
Assay: z-score of subpopulation abundance vs DMSO median, subpopulation auxotrophic for UM; higher = larger share of this subpopulation than in DMSO controls
Details: 10 µM; 24 h; SM minimal medium; subpopulation (auxotrophy): UM
Protocol: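 Fluorescent four-plasmid SeMeCo (self-establishing metabolically cooperating S. cerevisiae BY4741 community; plasmids pH-mRuby2, pL-mWasabi, pU-eCFP, pM-TagRFP657) was grown 24 h in minimal SM medium with each Selleck FDA-approved drug at 10 µM in 384-well plates. Cells were fixed and imaged by high-content confocal microscopy. For each auxotrophic subpopulation (and the prototroph), a z-score gives the deviation from the DMSO vehicle-control population median.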

Structure (SMILES)	z-score of subpopulation abundance
CN1C(C(=O)Nc2ccccn2)=C(O)c2sc(Cl)cc2S1(=O)=O [Lornoxicam]	0.21
CCn1cc(C(=O)O)c(=O)c2cc(F)c(N3CCNCC3)nc21 [Enoxacin]	-0.47
COC(=O)Nc1nc2cc(C(=O)c3ccc(F)cc3)ccc2[nH]1 [Flubendazole]	-0.47
CCC[C@@H]1C[C@@H](C(=O)N[C@@H]([C@H]2O[C@H](SC)[C@H](OP(=O)(O)O)[C@@H](O)[C@H]2O)[C@H](C)Cl)N(C)C1 [Clindamycin Phosphate]	1.19
CC1(C)S[C@@H]2[C@H](NC(=O)Cc3ccccc3)C(=O)N2[C@H]1C(=O)O [Penicillin G Sodium]	-0.23
Cc1onc(-c2c(F)cccc2Cl)c1C(=O)N[C@@H]1C(=O)N2[C@@H]1SC(C)(C)[C@@H]2C(=O)O [Flucloxacillin sodium]	0.64
N[C@@H](CCC(=O)O)C(=O)O [(S)-Glutamic acid]	-0.63
O=C(NCCN1CCOCC1)c1ccc(Cl)cc1	-1.28
C[C@@H](O)[C@H]1C(=O)N2C(C(=O)O)=C(S[C@@H]3CN[C@H](C(=O)N(C)C)C3)[C@H](C)[C@H]12 [Meropenem Trihydrate]	-0.82
CCN(CC)CCOC(=O)c1ccc(N)cc1 [Procaine HCl]	-0.8
COc1c(N2C[C@@H]3CCCN[C@@H]3C2)c(F)cc2c(=O)c(C(=O)O)cn(C3CC3)c12 [Moxifloxacin HCl]	-0.68
CCCCCCCCCCCC(=O)O [Lauric Acid]	0.3
Cc1ccc(S(=O)(=O)NC(=O)NN2CC3CCCC3C2)cc1 (stereo not given) [Gliclazide]	0.59
CC[C@H](C)C[C@H](C)CCCCCCCCC(=O)N[C@H]1C[C@@H](O)[C@@H](NCCN)NC(=O)[C@@H]2[C@@H](O)CCN2C(=O)[C@H]([C@H](O)CCN)NC(=O)[C@H]([C@H](O)[C@@H](O)c2ccc(O)cc2)NC(=O)[C@@H]2C[C@@H](O)CN2C(=O)[C@H]([C@@H](C)O)NC1=O [Caspofungin Acetate]	-2.51
CC(C)(O/N=C(\C(=O)N[C@@H]1C(=O)N2C(C(=O)[O-])=C(C[n+]3ccccc3)CS[C@H]12)c1csc(N)n1)C(=O)O [Ceftazidime]	0.27
CO/N=C(\C(=O)N[C@@H]1C(=O)N2C(C(=O)O)=C(CSc3nnnn3C)CS[C@H]12)c1csc(N)n1 [Cefmenoxime hydrochloride]	0.4
COc1ccc(C(C)=O)c(O)c1 [Paeonol]	0.01
O=C(O)Cc1ccccc1Nc1c(Cl)cccc1Cl [Diclofenac acid]	-0.58
CCC(=O)NS(=O)(=O)c1ccc(-c2c(-c3ccccc3)noc2C)cc1 [Parecoxib]	0.49
Nc1c(CC(=O)O)cccc1C(=O)c1ccc(Br)cc1 [Bromfenac Sodium]	0.59

Structure (SMILES)	z-score of subpopulation abundance
CN[C@@H]1[C@H](O[C@H]2[C@H](O[C@H]3[C@H](O)[C@@H](O)[C@H](NC(=N)N)[C@@H](O)[C@@H]3NC(=N)N)O[C@@H](C)[C@]2(O)CO)O[C@@H](CO)[C@H](O)[C@H]1O [Dihydrostreptomycin sulfate]	-0.47
COCC(=O)Nc1cc(Sc2ccccc2)ccc1N=C(NC(=O)OC)NC(=O)OC [Febantel]	-0.56
NC[C@@H]1O[C@H](O[C@H]2[C@@H](O)[C@H](O[C@@H]3[C@@H](O)[C@H](N)C[C@H](N)[C@H]3O[C@H]3O[C@H](CO)[C@@H](O)[C@H](O)[C@H]3N)O[C@@H]2CO)[C@H](N)[C@@H](O)[C@@H]1O [Paromomycin Sulfate]	-0.2
CO[C@@]1(NC(=O)C(C(=O)O)c2ccc(O)cc2)C(=O)N2C(C(=O)O)=C(CSc3nnnn3C)CO[C@@H]21 (stereo not given in full) [Latamoxef sodium]	-0.41
CN(C)CCCN1c2ccccc2CCc2ccc(Cl)cc21 [Clomipramine HCl]	0.93
Cc1c[nH]c(=O)[nH]c1=O [Thymine]	0.58
CO[C@@H]1[C@H](OC(=O)/C=C/C=C/C=C/C=C/C(=O)O)CC[C@]2(CO2)[C@H]1[C@@]1(C)O[C@@H]1CC=C(C)C [Fumagillin]	0.11
NC[C@@H]1O[C@H](O[C@H]2[C@@H](O)[C@H](O[C@@H]3[C@@H](O)[C@H](N)C[C@H](N)[C@H]3O[C@H]3O[C@H](CN)[C@@H](O)[C@H](O)[C@H]3N)O[C@@H]2CO)[C@H](N)[C@@H](O)[C@@H]1O [Neomycin sulfate]	-1.35
OCc1ccc(Cl)cc1Cl [2,4-dichlorobenzyl alcohol]	-0.17
COc1cc2c(cc1OC)[C@@H]1Cc3ccc(OC)c(OC)c3CN1CC2 [Rotundine]	-0.01
C[C@H]1COc2c(C3(N)CC3)c(F)cc3c(=O)c(C(=O)O)cn1c23 [Pazufloxacin mesylate]	-0.02
Cc1ccccc1OCC(O)CO (stereo not given) [Mephenesin]	-0.82
O=C(O[C@H]1CN2CCC1CC2)N1CCc2ccccc2[C@@H]1c1ccccc1 [Solifenacin succinate]	1.06
CCCc1nn(C)c2c(=O)[nH]c(-c3cc(S(=O)(=O)N4CCN(C)CC4)ccc3OCC)nc12 [Sildenafil Citrate]	0.49
CC(=O)C1C(=O)C=C(C)OC1=O (stereo not given) [Sodium dehydroacetate]	0.54
CCCOc1ccc2c(c1)CC[C@@H]1[C@@H]2CC[C@]2(C)[C@@H](OC)CC[C@@H]12 [Promestriene]	1.71
CC[C@@H]1/C=C(\C)C[C@H](C)C[C@H](OC)[C@H]2O[C@@](O)(C(=O)C(=O)N3CCCC[C@H]3C(=O)O[C@H](/C(C)=C/[C@@H]3CC[C@H](Cl)[C@H](OC)C3)[C@H](C)[C@@H](O)CC1=O)[C@H](C)C[C@@H]2OC [Pimecrolimus]	-0.8
CCN1CCC[C@H]1CNC(=O)c1cc(S(N)(=O)=O)ccc1OC [Levosulpiride]	0.08
Nc1ccc(S(=O)(=O)Nc2ncccn2)cc1 [Sodium sulfadiazine]	-0.13
CC(C(O)c1ccc(O)cc1)N1CCC(Cc2ccccc2)CC1 (stereo not given) [Ifenprodil Tartrate]	-0.03
